Screens (PubChem)
Only some compounds are listed: those with a hit (about 4% of all), similar ones and a draw of the others.
HIF-2a inh: blocks HIF-2a reporter activity | 786-0 RCC cells HIF-2a reporter, luciferase luminescence, overnight | inhibition, % at 18.8 µM | hit rate 0.72% among 360,000 | AID 624352;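 active = inhibition of the luminescence signal of 40% or more relative to plate controls, in a single-dose primary screen at 18.75 µM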
TWEAK Fn14 block: TWEAK-Fn14 signaling inhibition. TWEAK-stimulated Fn14 reporter cells, luciferase luminescence, 8 h. inhibition, % at 10 µM. hit rate 2% among 360,000; in the data active = inhibition above about 50%
TROY signal inh: inhibitors of TROY-dependent NF-kB signaling; inhibition, % at 10 µM; Q293 LMP1-TROYcd NF-kB luciferase reporter, 4 h; hit rate 0.98% among 360,000;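 active = compounds whose plate-normalised and pattern-corrected inhibition of the luciferase reporter signal at the single screening dose is 50% or more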
TRPM1 prom inh: MITF TRPM1 promoter inhibition in SK-MEL-5 cells. SK-MEL-5 TRPM1 promoter luciferase, 24 h. hit rate 0.83% among 330,000. inhibition, % at 12.5 µM;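 active = mean inhibition across replicates of 60% or more, whatever share of single replicates reaches that level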
Peg3 prom inh: reduces Peg3 promoter-driven luciferase expression in HeLa | HeLa PEG-Prom luciferase reporter, luminescence, overnight | inhibition, % at 20 µM | hit rate 1.7% among 360,000 | AID 588405;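 active = inhibition of at least 50% at 20 µM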
EBV LMP1 NFkB: inhibitors of Epstein-Barr LMP1-induced NF-kappaB reporter. LMP1-induced NF-kappaB luciferase reporter cells, luminescence. inhibition, % at 12.5 µM. hit rate 0.69% among 350,000. AID 504558; in the data active = inhibition above about 41%;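 note: 0% = neutral control wells and 100% = reference inhibitor control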
The depositor's hits bear a star; u = inconclusive; x = not tested or not shown.

SMILES	HIF-2a inh	TWEAK Fn14 block	TROY signal inh	TRPM1 prom inh	Peg3 prom inh	EBV LMP1 NFkB
COc1cccc(CNc2nc3cc(-c4cnn(Cc5ccccc5)c4)sc3c(=O)n2C)c1	-3.5	68.0*	20.4	x	25.0	x
COc1cc(OC)c(C(=O)OCC(=O)Nc2nnc(-c3ccccc3)o2)cc1OC	1.2	-1.7	11.8	-5.8	-8.7	-3.8
CCCN(CCC)c1ccc(/C=C/c2ccc3cc(OCC)ccc3n2)cc1	-172.4	42.8	10.9	-54.4	-213.3	-12.8
CSC1SCC2C(=O)N(C)C(C(C)C)C(=O)OCC(NC(=O)c3cnc4ccccc4n3)C(=O)NC(C)C(=O)N(C)C1C(=O)N(C)C(C(C)C)C(=O)OCC(NC(=O)c1cnc3ccccc3n1)C(=O)NC(C)C(=O)N2C (stereo not given)	63.2*	91.5*	65.2*	45.8	99.0*	85.0*
O=C(CCS(=O)(=O)c1ccccc1)N(CCCN1CCOCC1)c1nc2c(F)cccc2s1	-75.0	23.8	-4.8	-18.7	103.6*	-3.6
Nc1nc(SCC(=O)C23CC4CC(CC(C4)C2)C3)n[nH]1	-6.7	72.0*	x	7.6	-7.1	3.8
O=C(Nc1ccccc1)NC1(C(=O)NCc2ccc3c(c2)OCO3)CCCCC1	19.7	-5.5	6.5	-1.8	13.8	0.9
Cc1nnc(N2CCCC(C(=O)Nc3cc(F)ccc3F)C2)c2nn(-c3ccccc3)c(C)c12 (stereo not given)	18.5	38.7	53.0*	u	17.9	54.8*
Cc1cc(NC(=O)CCCn2ccc([N+](=O)[O-])n2)n(Cc2ccc(F)cc2)n1	5.7	-6.4	-0.9	-1.4	-0.4	-5.0
C=C(C(=O)c1ccccc1)C(C)CC(=O)c1ccccc1 (stereo not given)	26.2	63.2*	-19.1	3.2	71.7*	-6.9
Cc1ccc(C(=O)CSc2nnc3c4ccccc4nc(C(C)(C)C)n23)cc1	-4.4	13.1	51.9*	-3.4	17.7	-10.4
O=C1COc2cc(S(=O)(=O)CCC(=O)N3CCCCC3)c(Cl)cc2N1	7.2	98.0*	3.0	x	0.4	-1.8
C[C@H]1COc2cc(N3CCC[C@H]3CO)ccc2S(=O)(=O)N1	-1.0	1.9	6.8	x	x	x
COC(=O)[C@]12CCCCC=C1N(CCc1ccc(OC)c(OC)c1)C(=O)[C@H](CC(=O)NCc1cccs1)C2	0.8	x	x	x	x	x
Cc1ccc(C(=O)Nc2ccccc2C(=O)N2CCCC2)cc1[N+](=O)[O-]	0.5	100.1*	90.4*	-3.1	-2.2	-3.7
CCCCSc1nc(C)cc(SCC(=O)N/N=C/c2cccc(OC)c2O)n1	19.3	103.5*	x	50.2	53.5*	15.4
O=C(CCC(=O)NNC(=O)Nc1cccc(Cl)c1)NCc1ccccc1	17.7	-22.7	-3.8	-17.2	14.4	42.3*
O=C(Nc1ccc(Cl)cn1)c1ccc2c(Cl)c3c(nc2c1)CCC3	-182.3	50.7*	59.9*	0.9	-105.6	0.5
CCCOc1ccc(NC(=O)CC2C(=O)N(c3ccc(OCC)cc3)C(=S)N2C2CC2)cc1 (stereo not given)	6.9	-13.5	-5.5	74.8*	28.1	-5.0
COc1ccccc1N1CC(C(=O)Nc2ccccc2N2CCCC2)CC1=O (stereo not given)	4.6	7.4	-0.7	0.7	-16.7	1.7
CCC(C)CN1C(=O)CN(S(C)(=O)=O)CC1(C)C(=O)Nc1c(C)cccc1C (stereo not given)	9.9	x	x	x	x	x
CCOc1ccc(CCNC(=O)c2cc(C)nc3ccccc23)cc1OCC	8.1	-1.2	7.7	1.3	16.4	0.4
COc1cc2nc(Cl)nc(N3CCCCC3)c2cc1OC	34.0	-1.7	-1.9	-6.8	18.4	0.2
Cc1ccc(F)cc1C(=O)N1CCCCC1c1cc(C(=O)Nc2ccc(F)c(Cl)c2)no1 (stereo not given)	2.0	6.1	24.9	x	11.3	x
Cc1cc(Cl)c(S(=O)(=O)Nc2ccc3c(c2)OCCO3)cc1OCC(=O)NC1CCCCC1	29.3	56.4*	58.7*	2.0	40.3	10.0
SMILES	HIF-2a inh	TWEAK Fn14 block	TROY signal inh	TRPM1 prom inh	Peg3 prom inh	EBV LMP1 NFkB
COc1ccc(-n2c(SCCNCCO)nc3sc4c(c3c2=O)CCCC4)cc1	3.9	1.9	0.9	11.4	21.0	-4.2
COc1ccc(CNc2oc(COc3ccccc3)nc2C#N)cc1	-110.3	-0.6	-32.0	-30.0	-61.8	-15.3
CN(Cc1ccccc1)C(=O)C1CCN(S(=O)(=O)c2ccc3nc4c(c(C(=O)O)c3c2)CCCC4)CC1	-4.6	-10.1	-12.1	5.8	-18.1	-7.4
CC(C)CCN1C(=O)c2ccc(C(=O)Nc3cc(C(=O)O)cc(C(=O)O)c3)cc2C1=O	5.8	-1.7	-15.0	7.6	11.7	-1.2
C#CCn1cc(/C=N/Nc2nc3ccccc3[nH]2)c2ccccc21	-161.7	53.1*	-3.6	-5.8	-106.2	-13.9
CC1CCN(c2ccc3c(c2)S(=O)(=O)c2cccc(C(=O)NC4CC4)c2C3=O)CC1	-114.5	-18.1	-49.7	-38.4	-92.7	-8.9
Cc1ccc2nc(N(CCCN(C)C)C(=O)CS(=O)(=O)c3ccccc3)sc2c1	-5.2	35.5	-18.5	9.5	-60.4	11.0
N#CC1C(=O)c2ccccc2C1c1ccccc1 (stereo not given)	30.9	-20.0	51.9*	15.9	11.7	-3.1
Cc1ccc(S(=O)(=O)NCC(=O)OCC(=O)N(CCC#N)c2ccccc2)cc1	11.6	19.0	8.0	4.2	4.1	-4.8
CCOc1ccc(-c2nnc(-c3cccs3)o2)cc1	-51.2	63.2*	21.7	-17.1	-67.2	7.7
COc1cc(-c2nnc3n2CCCCC3)cc(OC)c1OC	14.0	20.8	-10.1	3.8	-1.4	2.5
CC(OC(=O)Cn1[nH]c(=O)c2ccccc2c1=O)C(=O)Nc1ccccc1[N+](=O)[O-] (stereo not given)	3.4	-7.7	-15.6	1.7	2.0	0.3
CCC(CC)NC(=O)Nc1cccc(C)c1C	27.1	-1.2	-1.5	-14.5	2.4	0.1
O=C(NCc1ccccc1)NC1(C(=O)Nc2ccc3c(c2)OCCO3)CCCCC1	-2.3	42.3	15.5	64.5*	-12.2	0.8
COC(=O)[C@H](Cc1ccccc1)NC(=O)N(C)Cc1ccccc1	-6.8	3.6	-8.1	-29.8	-26.7	-2.6
CCOC(=O)c1sc(NC(=O)c2ccc(S(=O)(=O)N3CCCCCC3)cc2)nc1-c1ccccc1	2.1	76.8*	22.0	0.4	5.6	-3.1
c1ccc2cc(CCO[C@H]3CCCCO3)ncc2c1	-61.8	66.5*	10.2	-16.3	-96.1	26.1
CCc1nc2ccc(C(=O)N(C)CCCN(C)C)cn2c1N(C)Cc1cc2ccccc2s1	8.2	-12.4	-0.3	x	11.7	x
C=CCn1c(SCC(=O)Nc2sccc2C(N)=O)nc2ccc(Cl)cc2c1=O	22.9	73.5*	49.0	19.7	52.0*	-9.8
CC(Oc1ccc(Br)cc1)C(=O)NNC(=O)CCN1CCN(c2ccccc2)CC1 (stereo not given)	9.6	5.0	7.8	10.2	6.2	3.9
CCOc1ccc(-c2nnc(-c3cccs3)o2)cc1OCC	-264.6	-23.2	-97.9	-63.1	-250.1	-10.9
